In PubChem BioAssay (NCATS):
Inconclusive results are not listed. Activity calls are given as the source filed them. Calls come from the whole dose curve; as a rule, active = well fitted inhibition curve with a large enough effect; inconclusive = small, poorly fitted or top-dose-only effect; inactive = flat fitted curve, though single readings scatter.

Legend:
Experiment in all cases: qHTS profiling for inhibitors of Plasmodium falciparum proliferation (AID 504749); note: nearly all actives have a fitted effect of over 60% in size
Conditions in all cases: P. falciparum in erythrocytes, SYBR Green DNA, 72 h; series mostly up to 28.7 µM
CP194 = system: CP194
Summary of the method: (§1)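 P. falciparum-infected erythrocytes (0.3% parasitemia, 2.5% hematocrit final) were exposed to compounds for 72 h at 37 C in 5% CO2, then lysed with SYBR Green buffer overnight at room temperature; parasite DNA fluorescence was normalized to artemisinin and DMSO controls.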

CP201 = system: CP201
Summary of the method: as §1

CP203 = system: CP203
Summary of the method: as §1

CP211 = system: CP211
Summary of the method: as §1

CP215 = system: CP215
Summary of the method: as §1

CP217 = system: CP217
Summary of the method: as §1

CP237 = system: CP237
Summary of the method: as §1

CP238 = system: CP238
Summary of the method: as §1

CP247 = system: CP247
Summary of the method: as §1

CP250 = system: CP250
Summary of the method: as §1

Measured: Potency
Potency is the fitted concentration of half-maximal effect.

COc1nc(C)nc(Cl)c1NC1=NCCN1
inactive: CP194 | CP201 | CP203 | CP211 | CP215 | CP217 | CP237 | CP238 | CP247 | CP250

CS(=O)(=O)Nc1ccc([N+](=O)[O-])cc1Oc1ccccc1
inactive: CP194 | CP201 | CP203 | CP211 | CP215 | CP217 | CP237 | CP238 | CP247 | CP250

CCCNCC(O)COc1ccccc1C(=O)CCc1ccccc1 (stereo not given)
active: CP194 3.38 µM | CP201 6.75 µM | CP203 1.69 µM | CP211 4.78 µM | CP215 1.51 µM | CP217 0.891 µM | CP237 0.447 µM | CP238 1 µM | CP247 1 µM | CP250 1 µM

C[C@](N)(Cc1ccc(O)c(O)c1)C(=O)O
inactive: CP194 | CP201 | CP203 | CP211 | CP215 | CP217 | CP237 | CP238 | CP247 | CP250

Cc1cc(C(C)(C)C)c(O)c(C)c1CC1=NCCN1
inactive: CP194 | CP201 | CP203 | CP211 | CP215 | CP217 | CP237 | CP238 | CP247 | CP250

Cn1c(=O)c2c(ncn2C)n(C)c1=O
inactive: CP194 | CP201 | CP203 | CP211 | CP215 | CP217 | CP237 | CP238 | CP247 | CP250

CC(C)Cc1ccc(C(C)C(=O)O)cc1 (stereo not given)
inactive: CP194 | CP201 | CP203 | CP211 | CP215 | CP217 | CP237 | CP238 | CP247 | CP250

CCOC(=O)c1ncn2c1CN(C)C(=O)c1cc(F)ccc1-2
inactive: CP194 | CP201 | CP203 | CP211 | CP215 | CP217 | CP237 | CP238 | CP247 | CP250

CN1CCN2c3ccccc3Cc3ccccc3C2C1 (stereo not given)
inactive: CP194 | CP201 | CP203 | CP211 | CP215 | CP217 | CP237 | CP238 | CP247 | CP250

CC(C)(Oc1ccc(C2CC2(Cl)Cl)cc1)C(=O)O (stereo not given)
inactive: CP194 | CP201 | CP203 | CP211 | CP215 | CP217 | CP237 | CP238 | CP247 | CP250

CC(C)(C)C(=O)Oc1ccc(S(=O)(=O)Nc2ccccc2C(=O)NCC(=O)O)cc1
inactive: CP194 | CP201 | CP203 | CP211 | CP215 | CP217 | CP237 | CP238 | CP247 | CP250

CN1CCC(=C2c3ccccc3C=Cc3ccccc32)CC1
inactive: CP194 | CP201 | CP203 | CP211 | CP215 | CP217 | CP237 | CP238 | CP247 | CP250

NCCCCCC(=O)O
inactive: CP194 | CP201 | CP203 | CP211 | CP215 | CP217 | CP237 | CP238 | CP247 | CP250

CC(C)NCC(O)COc1ccc(CCOCC2CC2)cc1 (stereo not given)
inactive: CP194 | CP201 | CP203 | CP211 | CP215 | CP217 | CP237 | CP238 | CP247 | CP250

NC(=O)OCC(COC(N)=O)c1ccccc1
inactive: CP194 | CP201 | CP203 | CP211 | CP215 | CP217 | CP237 | CP238 | CP247 | CP250

Cc1cnc(C(=O)NCCc2ccc(S(=O)(=O)NC(=O)NC3CCCCC3)cc2)cn1
inactive: CP194 | CP201 | CP203 | CP211 | CP215 | CP217 | CP237 | CP238 | CP247 | CP250

NC(=O)NO
inactive: CP194 | CP201 | CP203 | CP211 | CP215 | CP217 | CP237 | CP238 | CP247 | CP250

N[C@@H](Cc1c[nH]c2ccc(O)cc12)C(=O)O
inactive: CP194 | CP201 | CP203 | CP211 | CP215 | CP217 | CP237 | CP238 | CP247 | CP250

COC(=O)Nc1nc2ccc(C(=O)c3cccs3)cc2[nH]1
inactive: CP194 | CP201 | CP203 | CP211 | CP215 | CP217 | CP237 | CP238 | CP247 | CP250

CN1C(C(=O)Nc2ccccn2)=C(O)c2ccccc2S1(=O)=O
inactive: CP194 | CP201 | CP203 | CP211 | CP215 | CP217 | CP237 | CP238 | CP247 | CP250

OCCN1CCN(CCCN2c3ccccc3Sc3ccc(C(F)(F)F)cc32)CC1
active: CP194 10.7 µM | CP201 8.49 µM | CP203 13.5 µM | CP211 7.57 µM | CP215 13.5 µM | CP217 10 µM | CP237 12.6 µM | CP238 8.91 µM | CP247 11.2 µM | CP250 12.6 µM

CC(=O)OCC(CCn1cnc2cnc(N)nc21)COC(C)=O
inactive: CP194 | CP201 | CP203 | CP211 | CP215 | CP217 | CP237 | CP238 | CP247 | CP250

CC(CCc1ccc(O)cc1)NCCc1ccc(O)c(O)c1 (stereo not given)
inactive: CP194 | CP201 | CP203 | CP211 | CP215 | CP217 | CP237 | CP238 | CP247 | CP250

Cc1ccc(C(=O)Nc2ccc(S(=O)(=O)O)c3cc(S(=O)(=O)O)cc(S(=O)(=O)O)c23)cc1NC(=O)c1cccc(NC(=O)Nc2cccc(C(=O)Nc3cc(C(=O)Nc4ccc(S(=O)(=O)O)c5cc(S(=O)(=O)O)cc(S(=O)(=O)O)c45)ccc3C)c2)c1
inactive: CP194 | CP201 | CP203 | CP211 | CP215 | CP217 | CP237 | CP238 | CP247 | CP250

NCCS(=O)(=O)O
inactive: CP194 | CP201 | CP203 | CP211 | CP215 | CP217 | CP237 | CP238 | CP247 | CP250

CCC1(c2ccccc2)C(=O)NCNC1=O
inactive: CP194 | CP201 | CP203 | CP211 | CP215 | CP217 | CP237 | CP238 | CP247 | CP250

CC[N+](CC)(CC)CCOc1cccc(OCC[N+](CC)(CC)CC)c1OCC[N+](CC)(CC)CC
inactive: CP194 | CP201 | CP203 | CP211 | CP215 | CP217 | CP237 | CP238 | CP247 | CP250

CS(=O)(=O)CCNCc1ccc(-c2ccc3ncnc(Nc4ccc(OCc5cccc(F)c5)c(Cl)c4)c3c2)o1
inactive: CP194 | CP201 | CP203 | CP211 | CP215 | CP217 | CP237 | CP238 | CP247 | CP250

O=c1c(-c2ccc(O)cc2)coc2cc(O)cc(O)c12
inactive: CP194 | CP201 | CP203 | CP211 | CP215 | CP217 | CP237 | CP238 | CP247 | CP250

CN(C)c1nc(N(C)C)nc(N(C)C)n1
inactive: CP194 | CP201 | CP203 | CP211 | CP215 | CP217 | CP237 | CP238 | CP247 | CP250

Cc1cn([C@H]2C=C[C@@H](CO)O2)c(=O)[nH]c1=O
inactive: CP194 | CP201 | CP203 | CP211 | CP215 | CP217 | CP237 | CP238 | CP247 | CP250
